EPAC1 ag = agonists of human EPAC1; Potency, µM (titrated, usually from 154 µM), for inactives: at the highest dose activation, actives largely listed as activators; AID 720707; hit rate 0.073% among 360,000; EPAC1 agonist qHTS, biochemical assay; response scale: 100% = response to 6.5 mM cAMP; O95398; further: nearly all actives have a fitted effect of over 60% in size
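EPAC1 100 nM, Rap1B–BODIPY-GDP 250 nM, unlabeled GDP 50 uM; compound titration; 5 min RT; kinetic read ex480/em540 at 5-min intervals ×30 min; data normalized to 6.5 mM cAMP agonist control.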
EPAC2 ag = activates human EPAC2 exchange factor; Q8WZA2; EPAC2 activation, biochemical qHTS; response scale: 100% = 6.5 mM cAMP response; Potency, µM (top dose mostly 154 µM), without a hit: top-dose activation, usual class: activators; hit rate 0.079% among 360,000; AID 720711; further: nearly all actives have a fitted effect of over 50% in size
Target sequence (Q8WZA2 whole entry, looked up): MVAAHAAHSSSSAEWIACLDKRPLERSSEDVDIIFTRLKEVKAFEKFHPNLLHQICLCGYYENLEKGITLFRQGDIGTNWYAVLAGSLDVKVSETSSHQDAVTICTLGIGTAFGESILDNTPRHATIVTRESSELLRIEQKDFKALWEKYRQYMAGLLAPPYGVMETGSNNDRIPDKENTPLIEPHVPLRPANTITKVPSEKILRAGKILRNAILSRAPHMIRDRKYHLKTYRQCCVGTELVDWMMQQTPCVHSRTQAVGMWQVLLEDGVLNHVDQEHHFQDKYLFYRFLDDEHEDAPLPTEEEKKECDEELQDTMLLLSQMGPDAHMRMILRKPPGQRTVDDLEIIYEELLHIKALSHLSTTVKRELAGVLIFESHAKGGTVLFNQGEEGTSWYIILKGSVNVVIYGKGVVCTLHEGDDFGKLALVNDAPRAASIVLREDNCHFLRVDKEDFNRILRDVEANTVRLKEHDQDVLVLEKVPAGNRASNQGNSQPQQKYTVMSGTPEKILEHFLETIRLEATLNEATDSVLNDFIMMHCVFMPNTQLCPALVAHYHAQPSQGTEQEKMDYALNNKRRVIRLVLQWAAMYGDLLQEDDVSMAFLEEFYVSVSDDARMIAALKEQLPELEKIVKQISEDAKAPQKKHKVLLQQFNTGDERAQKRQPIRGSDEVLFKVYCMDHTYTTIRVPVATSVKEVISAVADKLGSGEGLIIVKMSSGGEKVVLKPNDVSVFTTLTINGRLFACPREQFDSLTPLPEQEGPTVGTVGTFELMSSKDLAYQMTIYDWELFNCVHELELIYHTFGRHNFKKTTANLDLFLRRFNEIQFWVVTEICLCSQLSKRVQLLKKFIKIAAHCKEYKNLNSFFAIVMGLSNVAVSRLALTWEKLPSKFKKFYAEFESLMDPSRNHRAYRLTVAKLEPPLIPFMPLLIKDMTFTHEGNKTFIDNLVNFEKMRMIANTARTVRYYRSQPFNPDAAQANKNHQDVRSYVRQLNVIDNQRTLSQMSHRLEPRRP
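Fluorescence exchange assay: 100 nM EPAC2 with 250 nM RAP1B-BODIPY-GDP and 50 uM GDP; compounds tested as a concentration-titration series (qHTS). Loss of Rap1-bound BODIPY-GDP fluorescence read at 480/540 nm; data normalized to 6.5 mM cAMP.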
BRCA1 expr up = BRCA1 expression activation; MCF7-BRCA1-FFLuc reporter, luminescence, 48 h; response scale: scaled: vehicle 0%, 10 µM genistein 100%; Potency, µM (top dose mostly 46.1 µM), without a hit: top-dose activation, most hits filed as activators; hit rate 1.1% among 380,000; AID 624202; further: nearly all actives have a fitted effect of over 80% in size
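Luminescence from a BRCA1-driven firefly luciferase in MCF7 cells was the read-out, taken 15 min after substrate addition following 48 h compound exposure at 37 °C. Data were normalized to a 10 microM genistein control and DMSO vehicle.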
EPAC1 antagonist = antagonists of human EPAC1. EPAC1 GEF assay, Rap1b-BODIPY-GDP exchange fluorescence. Potency, µM (series often up to 115 µM), for inactives: at the highest dose activity change, negative = inhibition, usual class: inhibitors. hit rate 0.14% among 360,000;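 further: plate controls were vehicle for no effect and positive control for full effect; nearly all actives have a fitted effect of over 50% in size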
USP1-UAF1 inh = inhibitors of human USP1/UAF1 deubiquitinase; recombinant USP1/UAF1, Ub-Rhodamine cleavage fluorescence; Potency, µM (top dose mostly 57.1 µM), inactives show at the highest dose activity change, negative = inhibition, actives largely listed as inhibitors; hit rate 0.23% among 390,000; AID 743255; further: on the % scale 0 is the no-effect control and ±100 the full control effect; nearly all actives have a fitted effect of over 60% in size
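USP1/UAF1 complex at 1 nM was preincubated with compound for 15 min at room temperature, then Ub-Rho substrate (150nM final) was added. Fluorescence (480/540 nm) was read kinetically, 6 reads every 60 seconds.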
EPAC2 antag = EPAC2 (human) antagonism; EPAC2 GEF exchange of Rap1B-BODIPY-GDP, fluorescence; hit rate 0.18% among 360,000; Potency, µM (series often up to 114 µM), inactives show top-dose activity, negative = inhibition, usual class: inhibitors; AID 720708; Q8WZA2; further: on the % scale 0 is the no-effect control and ±100 the full control effect; nearly all actives have a fitted effect of over 45% in size
* hit, by the source's call; i = inactive; u = inconclusive; x = not tested or not shown; [ ] = another dose, or the depositor's remark. In the library only some 1.4% were active in any assay of this set; here they are far more common. The call rests on the fitted dose curve; in most records, active means well fitted curve in the direction sought with a large enough effect; inconclusive means small, poorly fitted or top-dose-only effect, or another doubt; inactive means no such curve, though single readings can be large; an effect the other way counts as inactive or inconclusive. Potency means the concentration at half of the fitted maximal effect.

SMILES	EPAC1 ag	EPAC2 ag	BRCA1 expr up	EPAC1 antagonist	USP1-UAF1 inh	EPAC2 antag
CC(=O)c1cc2c(=O)c3ccccc3oc2nc1C	3%	10%	10µM*	6%	-14%	-2%
O=C(CSc1nncn2c1cc1sccc12)Nc1ccccc1C(F)(F)F	x	x	x	x	6%	x
O=C1OC(c2ccc(O)cc2)(c2ccc(O)cc2)c2ccccc21	-10%	2%	7%	-2%	-20%	u
O=C(NCc1ccccn1)Nc1cccc(NC(=O)NCc2ccccn2)c1	5%	9%	u	-6%	-3%	-5%
CN1CCN(C2=CC3=CC(=C(C#N)C#N)CCC3CC2)CC1 (stereo not given)	28µM*	100µM*	-31%	i	i[2.29 µM]	213%
COc1cc(NC(=O)Cn2ccc3ccccc3c2=O)cc(OC)c1OC	x	x	-22%	x	-26%	x
CCOC(=O)c1ccc(NC(=O)c2nn(C)cc2Br)cc1	1%	-9%	5µM*	-5%	-1%	-4%
CCN(CCn1cccn1)C(=O)c1cc(COc2cc(C)ccc2C)on1	-10%	-2%	13µM*	-15%	-6%	-26%
Cc1ccccc1Nc1nc(N)[nH]c(=O)c1N=O	-10%	14%	-9%	-2%	x	-5%
Cc1ccc(C(=O)N/N=C\C=C\c2ccccc2[N+](=O)[O-])cn1	6%	6%	-27%	-4%	0%	-5%
COc1cccc(C2c3[nH]c4ccccc4c3CCN2Cc2ncc[nH]2)c1 (stereo not given)	6%	7%	-46%	-4%	-33%	50µM*
O=C(NCCCO)C(=O)NCC(c1ccc2c(c1)OCO2)N1CCOCC1 (stereo not given)	x	x	x	x	-21%	x
O=C1c2ccccc2-c2onc3c(N4CCN(C5CCCCC5)CC4)cc(NCCO)c1c23	x	x	x	x	16µM*	x
COc1ccc(CN2CCN(c3nc4ccccc4s3)CC2)cc1	7%	10%	12%	-30%	-9%	-8%
CC(NC(=O)C1CCN(S(=O)(=O)c2ccc(Br)s2)CC1)c1ccccc1 (stereo not given)	4%	6%	-18%	6%	-28%	-3%
COc1cc2ccccc2cc1C(=O)NC(=S)Nc1cccc(C(=O)O)c1	u	10%	u	45µM*	-25%	13%
CCOc1ccc(N=C(/C(C(=O)C(=O)N2CCOCC2)=C(\O)c2ccccc2)c2ccccc2)cc1	0%	-14%	7.9µM*	-13%	-27%	6%
O=C(CNC(=O)OCc1ccccc1)NC1CCCCCC1	5%	7%	-14%	7%	-22%	7%
CN1CCS/C1=C\C=C1/SC(=S)N(CC(=O)O)C1=O	22µM*	u	-7%	-29%	25µM*	4%
CC(=O)Nc1nnc(COc2ccc(Cl)cc2)s1	6%	9%	4.5µM*	-4%	0%	-1%
CCOc1ccc2nc(NC(=O)C(CC)Sc3nc(C)cc(=O)[nH]3)sc2c1 (stereo not given)	1%	11%	5.6µM*	-17%	4%	-14%
Fc1cccc(CSc2ccc(-c3cccs3)nn2)c1	x	x	x	x	-8%	x
O=C(/C=C/c1ccc(N2CCC(c3ccccc3)=N2)cc1)c1ccccc1	-20%	-30%	38%	44%	174%	10%
COc1ccc(OC)c(CN2C(=O)CSCC2(C)C(=O)Nc2c(C)cccc2C)c1 (stereo not given)	9%	8%	x	-13%	x	3%
Cn1c(-c2c(N)n(CCc3ccccc3)c3nc4ccccc4nc23)nc2ccccc21	27%	12%	-94%	-8%	28µM*	7%
SMILES	EPAC1 ag	EPAC2 ag	BRCA1 expr up	EPAC1 antagonist	USP1-UAF1 inh	EPAC2 antag
N/C(=N\N=C\c1ccc(Br)o1)c1nonc1N	19%	10%	10µM*	-6%	-4%	4%
COC(=O)N(C)c1nc2ccccc2s1	-6%	-2%	99%	1%	-14%	-1%
CC(=O)NCCNC(=O)C1(C)Cc2c(-c3ccc(NC(C)=O)cc3)ccnc2O1 (stereo not given)	-4%	3%	0%	-3%	x	15%
COc1ccc(OC)c(NC(=O)C2CCN(S(=O)(=O)c3ccc4c(c3)CCCC(=O)N4)CC2)c1	x	x	187%	x	-26%	x
Cc1ccc(NC2=Nc3ccccc3CC2)cc1	0%	4%	1%	-2%	-11%	2%
O=C(NCC1CCCO1)c1ccc2c3n(nc2c1)-c1ccccc1CO3 (stereo not given)	11%	3%	2.5µM*	-11%	-25%	10%
C[n+]1ccnc2ccccc21	x	x	-13%	x	x	x
COc1ccccc1OC(C)C(=O)Nc1ccc(-c2nc3ccccc3s2)cc1 (stereo not given)	x	x	80%	x	u	x
CCc1ccc(CNc2ccc3c(c2)ncn3C)cc1	5%	16%	u	-11%	-1%	0%
c1ccc(Nc2nnc(SCc3cccc4ccccc34)s2)cc1	24%	8%	13%	-11%	-20%	-4%
Cc1ncc(CO)n1Cc1ccc(Cl)cc1	-8%	4%	-4%	-5%	-2%	-10%
COc1cc(/C=N/n2cnnc2)ccc1OCc1ccc(C)cc1	2%	6%	10µM*	-12%	-12%	-7%
Cn1c(N)c(C(=O)CSc2nnc(-c3c[nH]c4ccccc34)n2C2CC2)c(=O)[nH]c1=O	10%	63µM*	-7%	u	u	50µM*
Cc1cc(NS(=O)(=O)c2ccc(NC(=O)COc3ccc(Br)cc3C)cc2)no1	x	x	x	x	-20%	x
CC1CCCN(C(=O)CNC(=O)c2cccs2)C1 (stereo not given)	-1%	7%	10µM*	-2%	-22%	2%
CCOc1ccc(C(=O)Nc2cc(C)on2)cc1	0%	6%	u	7%	-14%	-2%
C/C(Cc1ccccc1)=N\NC(=O)c1cccnc1	-11%	-3%	0%	u	-7%	9%
CCCc1ccc(S(=O)(=O)N2CCN(C(C)C(=O)NCc3ccc(OC)cc3)CC2)cc1 (stereo not given)	3%	18%	3%	-5%	-6%	-2%
CC(C)(C)C1CCSC2=NCCC[C@]2(c2ccccc2)C1 (stereo not given in full)	-9%	5%	3%	-11%	x	u
COc1ccccc1C(=O)COC(=O)c1ccc(N(C)C)cc1	9%	1%	4µM*	-4%	-7%	-10%
COc1ccc(/C=N/N=C2/NC(=O)C(CC(=O)O)S2)cc1OCc1ccc(Cl)cc1 (stereo not given)	7%	0%	1%	9%	-10%	3%
O=C(CSCc1ccc(F)cc1)N1CCN(c2ccc(Cl)cc2)CC1	x	x	x	x	-11%	x
